Data on 3 compounds can be found in PubChem BioAssay (EPA / NIEHS).

Calls of active or inactive are those of the source. Rule for the calls: active = hit-call score of the fitted dose curve at least 0.9, where 1 is the maximum; inactive = score below 0.9.

Holding throughout (settings): mRNA level, 48 h; actives raise or lower the signal
Read-out in test [1]: Bcl-2 (BID) gene, BID (gene 637)
Kind of test: LTEA_HepaRG_BID: Life Technologies and Expression Analysis (LTEA) Assay for Bcl-2 (BID) gene using HepaRG (AID 2283476). An outline of the steps: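 Duplicate 48 h treatments of HepaRG cells in serum-free induction medium spanned 100 uM downward in half-log steps, 0.5% DMSO. Transcript change quantified by qRT-PCR against three housekeeping genes, fitted up or down versus DMSO.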

Read-out in test [2]: Caspase-3 (Homo sapiens) (UniProt P42574)
Kind of test: LTEA_HepaRG_CASP3: Life Technologies and Expression Analysis (LTEA) Assay for cysteine-aspartic acid protease (CASP3) using HepaRG (AID 2283477). An outline of the steps:
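Read-out is CASP3 mRNA level by TaqMan qRT-PCR in human HepaRG cells after 48 h chemical exposure. Eight half-log concentrations topping at 100 uM were tested in 0.5% DMSO; gain or loss was fitted relative to DMSO.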

Read-out in test [3]: Cytochrome P450 (CYP24A1), CYP24A1 (gene 1591)
Kind of test: LTEA_HepaRG_CYP24A1: Life Technologies and Expression Analysis (LTEA) Assay for Cytochrome P450 (CYP24A1) using HepaRG (AID 2283478). In a few lines: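 HepaRG, 48 h chemical exposure, 8-pt half-log CRC from 100 uM, 0.5% DMSO vehicle, duplicates. Endpoint: CYP24A1 mRNA by Fluidigm TaqMan qRT-PCR, normalized ACTB/GAPDH/POLR2A; gain/loss fit vs DMSO.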

Read-out in test [4]: Cytochrome P450 (CYP1A2), CYP1A2 (gene 1544)
Kind of test: LTEA_HepaRG_CYP1A2: Life Technologies and Expression Analysis (LTEA) Assay for Cytochrome P450 (CYP1A2) using HepaRG (AID 2283479). In a few lines: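 CYP1A2 transcript induction or loss, quantified by Fluidigm qRT-PCR against three housekeeping genes, was fitted bidirectionally against 0.5% DMSO controls. Human HepaRG cells received eight half-log concentrations from 100 uM over 48 h.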

Read-out in test [5]: cysteine-aspartic acid protease (CASP8), CASP8 (gene 841)
Kind of test: LTEA_HepaRG_CASP8: Life Technologies and Expression Analysis (LTEA) Assay for cysteine-aspartic acid protease (CASP8) using HepaRG (AID 2283480). In a few lines: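 Concentration-response in duplicate up to 100 uM (half-log steps, 0.5% DMSO) on differentiated HepaRG cultures for 48 h. Expression change of CASP8 mRNA is determined by TaqMan qRT-PCR with housekeeping-gene normalization.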

Read-out in test [6]: Cytochrome P450 (CYP2B6), CYP2B6 (gene 1555)
The test can be described thus: LTEA_HepaRG_CYP2B6: Life Technologies and Expression Analysis (LTEA) Assay for Cytochrome P450 (CYP2B6) using HepaRG (AID 2283481). An outline of the steps:
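HepaRG cells plated 48 h, switched to serum-free induction medium, then dosed 48 h (8 points, half-log from 100 uM, 0.5% DMSO). RNA isolated; CYP2B6 expression measured by qRT-PCR; gain or loss fitted relative to DMSO.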

Read-out in test [7]: Cytochrome P450 2C19 (Homo sapiens) (UniProt P33261)
The test can be described thus: LTEA_HepaRG_CYP2C19: Life Technologies and Expression Analysis (LTEA) Assay for CYP2C19 using HepaRG (AID 2283482). In a few lines: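 Transcript levels of CYP2C19 were quantified by qRT-PCR after HepaRG cells were treated for 48 hours with test chemicals up to 100 uM (eight half-log concentrations, 0.5% DMSO vehicle). Gain or loss of signal was fitted relative to DMSO.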

Read-out in test [8]: CYP2C8 (gene 1558)
Kind of test: LTEA_HepaRG_CYP2C8: Life Technologies and Expression Analysis (LTEA) Assay for CYP2C8 using HepaRG (AID 2283483). An outline of the steps: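 This is a transcriptional endpoint in HepaRG cultures: 48 h exposure, highest concentration 100 uM. CYP2C8 mRNA is quantified by TaqMan qRT-PCR.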

Read-out in test [9]: CYP2C9 (gene 1559)
Kind of test: LTEA_HepaRG_CYP2C9: Life Technologies and Expression Analysis (LTEA) Assay for CYP2C9 using HepaRG (AID 2283484). In a few lines:
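Eight-point concentration-response (highest 100 uM, half-log dilutions) in HepaRG cells for 48 h; CYP2C9 expression by qRT-PCR normalized to ACTB, GAPDH, POLR2A. Bidirectional fit, DMSO baseline.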

Read-out in test [10]: CYP2E1 (gene 1571)
The test can be described thus: LTEA_HepaRG_CYP2E1: Life Technologies and Expression Analysis (LTEA) Assay for CYP2E1 using HepaRG (AID 2283485). An outline of the steps:
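CYP2E1 transcript measured by Fluidigm qRT-PCR against three housekeeping genes in human HepaRG cells treated 48 h (top 100 uM, half-log steps, 0.5% DMSO vehicle). Gain or loss fitted relative to DMSO baseline.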

Read-out in test [11]: CYP4A11 (gene 1579)
Kind of test: LTEA_HepaRG_CYP4A11: Life Technologies and Expression Analysis (LTEA) Assay for CYP4A11 using HepaRG (AID 2283486). An outline of the steps:
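HepaRG, 48 h chem exposure, 8 conc (100 uM top, half-log), 0.5% DMSO vehicle; qRT-PCR readout, housekeeping-gene normalized; bidirectional curve fit vs DMSO baseline.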

Read-out in test [12]: Cytochrome P450 3A4 (Homo sapiens) (UniProt P08684)
Kind of test: LTEA_HepaRG_CYP3A4: Life Technologies and Expression Analysis (LTEA) Assay for CYP3A4 using HepaRG (AID 2283487). An outline of the steps: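 In a human hepatic line (HepaRG), duplicate wells were treated 48 h with up to 100 uM chemical in half-log dilutions. Endpoint: CYP3A4 mRNA induction or loss relative to 0.5% DMSO vehicle, by qRT-PCR.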

Read-out in test [13]: DNA damage-inducible transcript 3 (DDIT3), DDIT3 (gene 1649)
Kind of test: LTEA_HepaRG_DDIT3: Life Technologies and Expression Analysis (LTEA) Assay for DNA damage-inducible transcript 3 (DDIT3) using HepaRG (AID 2283488). In a few lines:
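DDIT3 transcript was quantified by qRT-PCR with ACTB/GAPDH/POLR2A normalization after 48 h chemical treatment of differentiated HepaRG cells in 0.5% DMSO. Dosing was eight-point, half-log, top 100 uM, duplicate wells. Curves fitted bidirectionally versus DMSO.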

Read-out in test [14]: Pro-epidermal growth factor (Homo sapiens) (UniProt P01133)
The test can be described thus: LTEA_HepaRG_EGF: Life Technologies and Expression Analysis (LTEA) Assay for Epidermal growth factor (EGF) using HepaRG (AID 2283489). An outline of the steps: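 HepaRG, 48 h dosing, 100 uM top, half-log x8, 0.5% DMSO. Readout: TaqMan qRT-PCR (Fluidigm array), housekeeping-normalized. Gain or loss of signal fit vs DMSO.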

Read-out in test [15]: Early growth response protein 1 (EGR1) transcription factor, EGR1 (gene 1958)
The test can be described thus: LTEA_HepaRG_EGR1: Life Technologies and Expression Analysis (LTEA) Assay for Early growth response protein 1 (EGR1) transcription factor using HepaRG (AID 2283490). In a few lines: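 EGR1 expression change in human HepaRG after 48 h chemical exposure, assessed by housekeeping-normalized qRT-PCR; concentration-response up to 100 uM, fitted in both directions against DMSO controls.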

Read-out in test [16]: Ezrin (EZR), EZR (gene 7430)
Kind of test: LTEA_HepaRG_EZR: Life Technologies and Expression Analysis (LTEA) Assay for Ezrin (EZR) using HepaRG (AID 2283491). In a few lines:
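Gain or loss of EZR mRNA is scored relative to 0.5% DMSO in human HepaRG cultures treated 48 h with test chemicals in duplicate, eight half-log concentrations from 100 uM.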

Read-out in test [17]: Cytochrome P450 3A7 (Homo sapiens) (UniProt P24462)
The test can be described thus: LTEA_HepaRG_CYP3A7: Life Technologies and Expression Analysis (LTEA) Assay for CYP3A7 using HepaRG (AID 2283492). In a few lines:
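Human HepaRG liver cells, 48 h post-plating, switched to serum-free induction medium and exposed in duplicate for 48 h. Dosing: 100 uM top, half-log dilutions, 8 points, 0.5% DMSO vehicle. Read-out: CYP3A7 mRNA, gain or loss fitted against DMSO baseline.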

Read-out in test [18]: CYP3A5 (gene 1577)
The test can be described thus: LTEA_HepaRG_CYP3A5: Life Technologies and Expression Analysis (LTEA) Assay for CYP3A5 using HepaRG (AID 2283493). An outline of the steps:
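mRNA levels were quantified by qRT-PCR on Fluidigm arrays and normalized to three housekeeping genes. Differentiated HepaRG cells received 48 h exposure (top 100 uM, half-log steps, 0.5% DMSO vehicle, duplicate); bidirectional fitting versus DMSO.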

Read-out in test [19]: Fatty Acid-Binding Protein 1 (FABP1), FABP1 (gene 2168)
The test can be described thus: LTEA_HepaRG_FABP1: Life Technologies and Expression Analysis (LTEA) Assay for Fatty Acid-Binding Protein 1 (FABP1) using HepaRG (AID 2283494). In a few lines: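 Values reflect bidirectional concentration-response fitting of FABP1 mRNA change against 0.5% DMSO controls. Human HepaRG cultures received eight half-log doses (top 100 uM) for 48 h; expression quantified by TaqMan qRT-PCR with housekeeping-gene normalization.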

Read-out in test [20]: Cytochrome P450 4A22 (Homo sapiens) (UniProt Q5TCH4)
The test can be described thus: LTEA_HepaRG_CYP4A22: Life Technologies and Expression Analysis (LTEA) Assay for Cytochrome P450 4A22 (CYP4A22) using HepaRG (AID 2283495). In a few lines:
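Readout is CYP4A22 transcript induction or loss, quantified by qRT-PCR and normalized to ACTB, GAPDH and POLR2A. Human HepaRG cells receive test chemicals for 48 h at eight half-log concentrations from 100 uM in 0.5% DMSO.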

Sequence of Cytochrome P450 2C19 (Homo sapiens) (P33261 whole entry, looked up): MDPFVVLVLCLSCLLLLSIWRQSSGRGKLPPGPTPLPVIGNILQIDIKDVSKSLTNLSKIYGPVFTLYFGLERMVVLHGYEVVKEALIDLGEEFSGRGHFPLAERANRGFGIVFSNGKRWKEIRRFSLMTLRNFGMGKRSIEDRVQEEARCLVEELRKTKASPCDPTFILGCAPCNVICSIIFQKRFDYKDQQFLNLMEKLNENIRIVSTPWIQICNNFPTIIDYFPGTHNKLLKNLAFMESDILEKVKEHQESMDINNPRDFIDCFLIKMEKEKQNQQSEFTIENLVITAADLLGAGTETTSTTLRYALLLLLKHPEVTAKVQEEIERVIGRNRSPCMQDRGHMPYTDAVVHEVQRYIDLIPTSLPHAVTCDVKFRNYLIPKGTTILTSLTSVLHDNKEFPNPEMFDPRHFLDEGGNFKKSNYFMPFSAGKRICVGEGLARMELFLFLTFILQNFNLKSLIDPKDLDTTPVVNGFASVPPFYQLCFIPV
Sequence of Cytochrome P450 3A4 (Homo sapiens) (P08684 whole entry, looked up): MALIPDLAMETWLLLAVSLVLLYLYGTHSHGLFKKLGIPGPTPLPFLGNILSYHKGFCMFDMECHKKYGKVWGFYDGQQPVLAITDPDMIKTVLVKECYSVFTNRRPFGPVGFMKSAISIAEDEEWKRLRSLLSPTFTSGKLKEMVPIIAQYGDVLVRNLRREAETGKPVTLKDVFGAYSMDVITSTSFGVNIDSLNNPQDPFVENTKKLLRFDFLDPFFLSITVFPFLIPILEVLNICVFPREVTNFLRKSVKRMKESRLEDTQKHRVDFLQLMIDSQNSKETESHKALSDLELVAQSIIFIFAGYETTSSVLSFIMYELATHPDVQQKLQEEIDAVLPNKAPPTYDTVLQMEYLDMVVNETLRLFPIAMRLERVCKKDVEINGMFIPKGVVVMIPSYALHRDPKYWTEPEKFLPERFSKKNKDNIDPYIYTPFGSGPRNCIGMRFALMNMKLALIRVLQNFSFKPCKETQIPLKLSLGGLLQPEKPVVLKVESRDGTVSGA
Sequence of Caspase-3 (Homo sapiens) (P42574 whole entry, looked up): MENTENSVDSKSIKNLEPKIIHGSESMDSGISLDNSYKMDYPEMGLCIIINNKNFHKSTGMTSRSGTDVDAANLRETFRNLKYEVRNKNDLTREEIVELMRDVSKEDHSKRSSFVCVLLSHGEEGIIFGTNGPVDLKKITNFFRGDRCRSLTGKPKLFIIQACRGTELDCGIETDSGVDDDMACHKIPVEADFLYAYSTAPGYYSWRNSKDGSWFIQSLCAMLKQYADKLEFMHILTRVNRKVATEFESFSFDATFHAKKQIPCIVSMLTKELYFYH
Sequence of Cytochrome P450 3A7 (Homo sapiens) (P24462 whole entry, looked up): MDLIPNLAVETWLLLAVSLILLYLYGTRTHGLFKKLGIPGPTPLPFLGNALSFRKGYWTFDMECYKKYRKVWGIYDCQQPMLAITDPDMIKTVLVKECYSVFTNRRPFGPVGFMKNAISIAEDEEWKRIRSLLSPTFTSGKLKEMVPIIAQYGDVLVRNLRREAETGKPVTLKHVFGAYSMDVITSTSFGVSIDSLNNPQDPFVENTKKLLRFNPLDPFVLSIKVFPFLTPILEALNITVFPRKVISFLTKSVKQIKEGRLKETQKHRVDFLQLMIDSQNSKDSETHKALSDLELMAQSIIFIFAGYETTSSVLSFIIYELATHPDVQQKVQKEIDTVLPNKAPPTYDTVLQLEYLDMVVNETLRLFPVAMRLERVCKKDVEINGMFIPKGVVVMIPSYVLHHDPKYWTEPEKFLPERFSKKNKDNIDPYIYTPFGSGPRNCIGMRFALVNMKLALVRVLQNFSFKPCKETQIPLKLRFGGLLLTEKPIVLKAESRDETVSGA

As for `CCCN(C1CCN(C(=O)C2CCNCC2)CC1)[C@@H]1CCc2ccc(OC)cc2C1`, the call in test [1], in test [2], in test [3], in [5], in test [14] and in test [15] was inactive. Further, the call in [16] was inactive. The AC50 (commonly the midpoint of the concentration-response curve, whichever way the signal moves) is 84.3 µM (active) in test [4]; 87.9 µM (active) in test [6]; 86.3 µM (active) in test [7]; 86.5 µM (active) in test [8]; 80.3 µM (active) in test [9]; 67.4 µM (active) in [10]. Moreover, the half-maximal activity concentration (AC50) in [11] was 90.7 µM (active); in [12], 86.7 µM (active); in test [13] it was 50 µM (active); in test [17], 86.4 µM (active); in [18] it was 80.3 µM (active); in [19] it was 83.5 µM (active). In test [20], the AC50 is 88.2 µM (active).

For the compound `CC1(C)C(=O)N(Br)C(=O)N1Br`, the outcome in test [1], in test [2], in test [3], in test [5], in [7] and in test [8] was inactive. The compound was classed as inactive in [9], in test [10], in [11], in test [12], in [13] and in [14]. Besides, the call in test [15], in test [16], in test [17], in test [18], in test [19] and in [20] was inactive. Also, the AC50 was 37.5 µM (active) in [4] and 7.06 µM (active) in test [6].

In the case of `Cn1c(=O)c2c(ncn2C)n(C)c1=O`, the compound was called inactive in test [1], in test [2], in test [3], in test [4], in test [5] and in test [7]. The compound was classed as inactive in test [8], in [9], in test [10], in [11], in test [12] and in [13]. Moreover, the compound was called inactive in test [14], in test [15], in test [16], in test [17], in test [18] and in test [19]. The outcome in test [20] was inactive. Besides, the AC50 in [6] is 50 µM (active).
